Among all 370,000 compounds or so, about 1,100 (0.3%) were called active. Inconclusive results (about 1%) are left out. This is one part of a sample in which actives are shown more often than they occur. Unmarked numbers belong to inactive results. The call rests on the fitted dose curve; in most records, active means well fitted activation curve with a large enough effect; inconclusive means small, poorly fitted or top-dose-only effect; inactive means flat fitted curve, though single readings scatter.
molecular target: Relaxin receptor 1 (Homo sapiens) (UniProt Q9HBX9); assay: qHTS Assay for Agonists of the Relaxin Receptor RXFP1; conditions: HEK293T-RXFP1 cAMP TR-FRET, 30 min; series mostly up to 57.5 µM; activation: at the top concentration; further: nearly all actives have a fitted effect of over 60% in size
Sequence (Q9HBX9 whole entry, looked up): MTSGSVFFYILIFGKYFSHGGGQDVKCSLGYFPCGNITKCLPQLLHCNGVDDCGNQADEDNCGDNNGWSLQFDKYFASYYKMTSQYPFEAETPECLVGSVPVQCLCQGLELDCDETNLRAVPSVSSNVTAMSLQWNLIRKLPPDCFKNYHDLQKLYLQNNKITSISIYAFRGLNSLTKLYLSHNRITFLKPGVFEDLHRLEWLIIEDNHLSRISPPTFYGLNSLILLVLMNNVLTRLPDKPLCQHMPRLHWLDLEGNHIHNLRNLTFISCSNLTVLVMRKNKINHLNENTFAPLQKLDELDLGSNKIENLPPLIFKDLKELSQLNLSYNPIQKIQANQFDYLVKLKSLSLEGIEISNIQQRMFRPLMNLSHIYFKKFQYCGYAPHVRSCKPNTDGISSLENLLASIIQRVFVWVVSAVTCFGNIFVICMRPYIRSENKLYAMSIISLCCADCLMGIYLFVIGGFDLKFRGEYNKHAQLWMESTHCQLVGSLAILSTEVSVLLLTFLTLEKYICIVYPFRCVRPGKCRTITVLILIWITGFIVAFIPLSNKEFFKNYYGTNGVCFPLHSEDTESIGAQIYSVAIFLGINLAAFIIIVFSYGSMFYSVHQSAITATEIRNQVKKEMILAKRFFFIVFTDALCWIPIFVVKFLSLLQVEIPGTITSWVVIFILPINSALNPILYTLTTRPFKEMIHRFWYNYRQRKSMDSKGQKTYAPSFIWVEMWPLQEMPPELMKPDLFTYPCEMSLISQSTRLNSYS
Source text: NIH Chemical Genomics Center [NCGC] NIH Molecular Libraries Probe Production Centers Network [MLPCN] MLPCN Grant: R03 MH085705-01A1 Assay Submitter (PI): Alexander Agoulnik NCGC Assay Overview: The relaxin hormone is involved in the variety of biological functions in normal tissues and diseases. The role of relaxin is well-established in female reproduction and parturition, mammary gland and endometrial development, maintenance of myometrial quiescence during pregnancy. Relaxin signaling through its G protein-coupled receptor (GPCR) RXFP1 results in ECM remodeling through regulation of collagen deposition, cell invasiveness, proliferation and overall tissue homeostasis. […] Recombinant human relaxin (rhRlx) is currently being tested in clinical trials as a protective agent in congestive heart failure, in treating severe preeclampsia, and as an anti-fibrotic agent in systemic sclerosis. Upon relaxin binding RXFP1 activation leads to the activation of adenylate cyclase (AC) via Gs. cAMP will activate PKA, which phosphorylates many signaling proteins. Thus, detection of cAMP increase is an easy and reliable indication of relaxin receptor activation. To screen for agonists of the relaxin receptor, a HEK293T cell line stably transfected with RXFP1 was used. RXFP1 activation was assayed by changes in cAMP levels as detected with a time-resolved fluorescence energy transfer (TR-FRET) cAMP detection kit.
NCGC Assay Protocol Summary: This is a cell-based assay for cAMP second messenger response to screen for agonists of the RXFP1 receptor. The assay was conducted in the presence of a PDE4 inhibitor (Ro 20174). The cells were lysed and the cAMP levels were measured with a TR-FRET cAMP kit. Presence of cAMP in the cell lysate disrupts binding between the cryptate-labeled anti-cAMP and d2-labeled cAMP pair, leading to a decrease in the TR-FRET signal. Data were normalized to the controls for basal activity (buffer only) and 100% activity (29 nM porcine relaxin). The EC50 values were determined from concentration-response data modeled with the standard Hill equation 1536-well assay protocol for the HEK293 RXFP1 cAMP assay: (1) Add 3 ul HEK293 RXFP1 cell culture. 2000 cells/well in DMEM/F12, 10% FBS, 1x Pen/Strep (dispensed offline with MultiDrop Combi). (2) Incubate 16-24 hr at 37C, 5% CO2. (3) Add 1 ul 400uM Ro20174 in DPBS, 0.05% BSA, 0.005% Tween 20. (3) Add 23 nl compounds in DMSO solution. Final concentration was 0.5 - 58 uM. (4) Incubate 30 min at 37C, 5% CO2. (5) Add 1 ul cAMP-d2 in lysis buffer (HTRF cAMP HiRange kit, CisBio). (6) Add 1 ul anti-cAMP antibody-cryptate in lysis buffer (HTRF cAMP HiRange kit, CisBio). (7) Incubate 30 min at room temperature. (6) Detect the assay plate in a ViewLux plate reader (PerkinElmer) with Ex=320 nm, Em1=615 nm and Em2=665 nm. Keywords: relaxin, RXFP1, RXFP2, G-protein coupled receptor, cAMP, agonist, high throughput screening, MLSMR, MLSCN, NIH Roadmap, qHTS and NCGC
On the % scale 0 is the no-effect control and ±100 the full control effect; potency means the concentration at half of the fitted maximal effect.

SMILES	activation	Potency
O=C(Oc1ccccc1)Oc1ccc2c(c1)oc(=O)c1ccccc12	–	7.94 µM (active)
COc1ccc(C2=NC3(CCCCC3)N(CC(=O)Nc3ccc(C(C)C)cc3)C2=O)cc1	0.659%	–
Cc1nnc(SCc2cccc(Cl)c2)n(N)c1=O	2.6%	–
CC1Cc2cc(S(=O)(=O)CCC(=O)Nc3ccc(F)c(Cl)c3)ccc2N1C(=O)C1CC1 (stereo unspecified)	-0.89%	–
CCCCNC(=O)CSc1nc2cc3c(cc2c(=O)n1CCCCCC(=O)NCc1ccc2c(c1)OCO2)OCO3	0.833%	–
FC(F)(F)c1cc(Nc2nc3ccccc3c3nncn23)ccc1Cl	2.38%	–
CCCN(CCC)CCNC(=O)c1ccc2c(c1)NC(=O)C(CS(=O)(=O)Cc1cccc(Br)c1)N2 (stereo unspecified)	3.62%	–
O=c1cc(-c2ccccc2)n2c(SCc3ccccc3)nnc2[nH]1	6.6%	–
CC(=O)c1ccc(NC(=O)CCc2nc(-c3ccc(C)cc3)no2)cc1	5.37%	–
O=C(CSc1nccn1C1CCCC1)Nc1cc(C(F)(F)F)ccc1Cl	1.18%	–
CC(C)c1ccc(NC(=O)c2ccc(Cn3nc(N4CCN(c5ccccc5)CC4)ccc3=O)o2)cc1	-0.547%	–
Cc1c(C)n(Cc2ccc(Cl)cc2)c2ccc(C(=O)NCCc3ccc(S(N)(=O)=O)cc3)cc12	-0.239%	–
COc1ccccc1/C=C/c1nc(C#N)c(NC(C)c2ccccc2)o1 (stereo unspecified)	17.5%	–
Cc1ccc(Nc2c(-c3ccc(Cl)cc3)nc3sccn23)c(C)c1	0.704%	–
CCCCC(=O)Nc1nnc(S(=O)(=O)N(C)Cc2ccco2)s1	0.754%	–
CCCN1C(=O)C(O)(CC(=O)c2ccc(CC)cc2)c2cc(Br)ccc21 (stereo unspecified)	0.237%	–
O=C(COc1ccc2c3c(c(=O)oc2c1)CCCC3)NCC(O)c1ccccc1 (stereo unspecified)	25.9%	–
COc1ccccc1-c1nnc(C2CCN(C(=O)c3ccc(Cl)cc3)CC2)o1	3.12%	–
O=C(CN1C(=O)COc2ccc(S(=O)(=O)N3CCCCCC3)cc21)N1CCN(c2cccc(C(F)(F)F)c2)CC1	-0.516%	–

SMILES	activation	Potency
CCOc1ccc(S(=O)(=O)N(CC(=O)NCCSCc2ccc(C)cc2)c2ccccc2)cc1	0.384%	–
Cc1cccc(N2CCN(C(=O)CCn3c(=O)c4cccn4c4cccnc43)CC2C)c1 (stereo unspecified)	0.827%	–
COc1ccc2c(c1)Cc1sc(NC(=O)c3ccccc3Br)nc1-2	-0.462%	–
COc1ccc(S(=O)(=O)NCC(c2ccc(N(C)C)cc2)N2CCCC2)cc1 (stereo unspecified)	1.24%	–
CCC(=O)Nc1ccccc1-c1nc2ccccc2n(CC(=O)Nc2ccc(C)c(C)c2)c1=O	-4.71%	–
CCCn1c(NCc2ccccc2F)nc2ccccc21	1.98%	–
NS(=O)(=O)c1ccc(CCNC(=O)CCCCCn2c(=O)[nH]c3ccccc3c2=O)cc1	0.989%	–
N#Cc1nc(/C=C/c2ccc(F)cc2)oc1NC1CCCCC1	17.1%	–
COC(=O)c1ccc(CSc2ccc3nnc(-c4ccccc4)n3n2)o1	7.04%	–
Cc1ccccc1CSc1nc(-c2ccccc2)nc2c1Cc1c(CO)cnc(C)c1O2	6.11%	–
COc1ccc2c(c1)c(=O)c(C(=O)c1ccccc1)cn2CC(=O)Nc1ccc2c(c1)OCCO2	0.33%	–
COc1ccc(C(=O)COC(=O)c2nn(C)c(=O)c3ccccc23)c(OC)c1	2.52%	–
COc1ccc(Cc2nc3ccc(C(=O)NCc4ccc(OC)cc4OC)cc3o2)cc1	-1.3%	–
COc1cccc(C(=O)Nc2nnc(S(=O)(=O)N(C)c3ccccc3)s2)c1	1.2%	–
CCOC(=O)c1ccc(N2C(=O)c3[nH]nc(-c4ccccc4)c3C2c2ccc(C(C)C)cc2)cc1 (stereo unspecified)	1.54%	–
CCOC(=O)c1c(C)[nH]c(CCC(=O)NCCCN2CCN(c3cccc(Cl)c3)CC2)c1C	1.78%	–
COc1cc(OC)cc(C(=O)Nc2c(C(=O)Nc3ccc(F)cc3)oc3ccccc23)c1	21.3%	–
CC(=O)Nc1cccc(NC(=O)CSc2nccn2Cc2ccc3c(c2)OCO3)c1	2.66%	–
CCOC(=O)c1sc(=NC(=O)c2ccc(Br)cc2)n(C)c1C	–	17.8 µM (active)

SMILES	activation	Potency
CCOc1ccccc1C(=O)Nc1ccc2c(c1)N(C)C(=O)c1ccccc1S2	1.45%	–
Cc1cc(OCC(=O)NCC2(N(C)C)CCCCC2)cc(C)c1Cl	0.643%	–
O=c1c2sccc2nc(SCc2cc(=O)n3ccccc3n2)n1-c1ccc(Br)cc1	3.4%	–
O=C(CSc1ncnc2scc(-c3ccccc3)c12)NCc1ccc2c(c1)OCO2	3.7%	–
Cn1nnnc1SCCNCc1ccc(Cl)c(Cl)c1	6.77%	–
COCCNC(=O)c1cc(-c2cccc(Cl)c2)on1	-2.02%	–
CCOC(=O)c1sc(=NC(=O)/C=C/c2cccs2)n(C)c1C	2.99%	–
CCCC(=O)Nc1ncnc2c1ncn2[C@@H]1O[C@@H]2OP(=O)(O)OC[C@H]2[C@H]1OC(=O)CCC	–	0.631 µM (active)
Cn1c(=O)c2c(SCC(=O)N3CCOCC3)nc(C3CC3)nc2n(C)c1=O	9.17%	–
CCCS(=O)(=O)c1c(Nc2ccccc2C)sc(C(=O)c2ccccc2)c1N	1.63%	–
CCCn1c(=N)n(CC(O)COc2ccccc2OC)c2ccccc21 (stereo unspecified)	-0.0771%	–
CC1CCN(C(=O)Cn2c(=O)n(-c3ccc(Cl)cc3)c(=O)c3c4c(sc32)CCC4)CC1	26.2%	–
CCOC(=O)c1ccc(NC(=O)CSc2nc3c([nH]c4ccccc43)c(=O)n2C)cc1	1.08%	–
CCCC(=O)Nc1cc2nn(-c3ccccc3)nc2cc1C	1.57%	–
CCCC(=O)N1CCN(c2nc3c(OC)ccc(C)c3s2)CC1	-0.0199%	–
COc1ccc(-c2noc(-c3ccc(N4CCN(c5ccccc5)CC4)c([N+](=O)[O-])c3)n2)cc1OC	-5.38%	–
CCN1CCN(Cc2c(O)ccc3oc(C)c(C(=O)Nc4ccc(C)cc4C)c23)CC1	0.265%	–
CC(C)CCSc1ncnc2c1oc1nc3c(cc12)COC(C)(C)C3	3.1%	–

From PubChem BioAssay AID2676 (National Center for Advancing Translational Sciences (NCATS), 2010)
